In PubChem BioAssay AID720517 (National Center for Advancing Translational Sciences (NCATS), 2013):
Records with an inconclusive call do not appear. Unmarked numbers belong to inactive results. The call rests on the fitted dose curve; in most records, active means well fitted activation curve with a large enough effect; inconclusive means small, poorly fitted or top-dose-only effect; inactive means flat fitted curve, though single readings scatter.

Test: qHTS for Inhibitors of Cell Surface uPA Generation: FP59 Counterscreen for Cherry-picked Compounds; further: 0% is about no effect
Conditions: FP59 anthrax toxin cytotoxicity counterscreen, cells; series mostly up to 115 µM; activity (protection from FP59): at the top concentration

Compound | activity (protection from FP59)
COC(=O)[C@]1(Cc2ccccc2)N[C@H](CN(C)C(=O)c2ccccc2)[C@@H]2C(=O)N(Cc3ccccc3)C(=O)[C@@H]21 | 1.81%
CN(Cc1ccc(C(C)(C)C)cc1)C(=O)Cc1ccc(S(=O)(=O)N2CCOCC2)s1 | 5.97%
COc1ccc(-n2nnnc2SCC(=O)Nc2nnc(C)s2)cc1 | -1.43%
CCCCN(CC(=O)NCc1ccc(F)cc1)C(=O)c1ccco1 | -1.31%
CN(C)C(=O)NC(NC(=S)Nc1ccccc1)C(Cl)(Cl)Cl (centres undefined) | -0.348%
CCOC(=O)C1CCN(C(=O)COC(=O)c2c(C)c(CC)nc3ccccc23)CC1 | -1.5%
CCCn1c(N)c(C(=O)CSc2nnc(C3CC3)n2Cc2ccccc2)c(=O)[nH]c1=O | -1.31%
CCCCCCCCCOC(=O)C1N2C(=O)[C@@H](NC(=O)COc3ccccc3)[C@H]2SC1(C)C (some centres undefined) | -0.421%
COc1cc(CN2CCN(c3ncccn3)CC2)cc(OC)c1 | -1.39%
Cc1ccnc(NC(=O)CCNS(=O)(=O)c2ccc(C)c(C)c2)c1 | -1.33%
Cc1cc(C)cc(NC(=O)COC(=O)CCn2c(C)csc2=O)c1 | -1.32%
O=C1C=C(NNC(=O)c2ccncc2)CC(c2ccccc2)C1 (centres undefined) | -0.302%
CCOC(=O)C1=C(C)N(Cc2ccccc2)C(=O)NC1c1ccc(OC)cc1 (centres undefined) | 1.6%
O=C(O)CNS(=O)(=O)c1ccc2c(c1)Cc1cc(S(=O)(=O)NCC(=O)O)ccc1-2 | -1.23%
CC(C)(C)C(=O)NCCc1nc2ccccc2n1CC(=O)c1ccc(Cl)cc1 | 0.0081%
Cc1ccc(NC(=S)N2CCN(Cc3ccc4c(c3)OCO4)CC2)c(C)c1 | -1.41%
COc1ccc(OC)c(NC(=O)C2CC2c2ccccc2)c1 (centres undefined) | -1.35%
Cc1cc(OC(C)C(=O)NCc2ccccn2)c2c(C)cc(=O)oc2c1 (centres undefined) | -1.49%
COc1cc2cc(CN(CCN3CCOCC3)C(=O)Nc3ccc(F)cc3)c(=O)[nH]c2cc1OC | -1.42%
O=C(COc1ccc(C(=S)N2CCOCC2)cc1)N1CCOCC1 | -1.21%

Compound | activity (protection from FP59)
O=C(c1ccco1)N1CCN(c2ncccn2)CC1 | -1.18%
O=C(C1CCN(c2nnc(N3CCCC3=O)s2)CC1)N1CCN(c2cccc(C(F)(F)F)c2)CC1 | -1.53%
Cc1ccc(C(=O)COc2cc(O)c3c(=O)cc(-c4ccccc4)oc3c2)cc1 | -1.17%
O=C(NCCc1ccccc1)C1CCC(=O)N(Cc2cccc(C(F)(F)F)c2)C1 (centres undefined) | -1.38%
O=C(O)CC1(CC(=O)NCc2ccc(Cl)cc2)CCCCC1 | -1.39%
Cc1ccc(C(=O)NC(=S)Nc2ccc3[nH]c(=O)[nH]c3c2)c(C)c1 | -1.44%
O=C(NNC(=O)c1cccc(-n2cccc2)c1)c1ccc(F)cc1 | -1.28%
Cc1ccccc1N1C(=O)C(Cc2ccc(F)cc2)S/C1=C(\C#N)C(N)=O (centres undefined) | -1.54%
COC(C[C@H](O)[C@H](C)[C@@H](O)COCc1ccccc1)OC | -1.17%
CC(C)OC(=O)c1ccc(N2CCN(c3ccccc3F)CC2)nc1 | -1.46%
CCSC1=NCCN1S(=O)(=O)c1ccc(Cl)cc1 | -1.47%
O=C(O)CCCC(=O)NCCCCc1ccccc1 | -1.32%
Cc1c(C(=O)N(Cc2ccccc2Cl)C2CCS(=O)(=O)C2)oc2ccccc12 (centres undefined) | 10.7%
COC(=O)C(CCSC)NC(=O)Cn1ncc2c(=O)oc3ccccc3c21 (centres undefined) | -1.5%
COc1cccc(CC(=O)n2nc(N)c3cc4ccc(OC)cc4nc32)c1 | -1.51%
CCCOC(=O)CSC1=C(C#N)C(c2ccccc2Cl)CC(=O)N1 (centres undefined) | -1.15%
O=C(CCS(=O)(=O)c1ccc2c(c1)NC(=O)CS2)NCc1cccs1 | -0.809%
COc1ccc(-n2ncc3c(=O)n(CC(=O)NC(C)C)cnc32)cc1 | -1.39%
Cc1ccc(NC2CCCN(C(=O)Cc3nonc3C)C2)cc1C (centres undefined) | -1.47%
